Bioassay records: PubChem BioAssay, several laboratories
MMP-13 inhibitor = MMP13 (human) collagenase inhibition; P45452; MMP-13 fTHP FRET cleavage, Mca fluorescence; inhibition, % at 4 µM; 65,000 compounds, 0.07% hits; AID 570;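 active = inhibition above the mean of compound-free control plate wells plus 3 SD, cut at about 14% in these data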;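 note: 0% = DMSO wells and 100% = wells with reference MMP-13 inhibitor after basal subtraction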
MT1-MMP txn act = MT1-MMP promoter transcription activation; HT1080 MT1-MMP promoter luciferase reporter, luminescence, overnight; active compounds read high; 86,000 compounds, 0.16% hits; activation factor at 10 µM;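 active = activation factor of at least 2 for MT1-MMP transcription at 10 µM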
ERa coact inh = ER-alpha (human) coactivator binding inhibition | P03372 | TR-FRET ER-alpha LBD / SRC-1 peptide, estradiol-bound | inhibition, % at 25.6 µM | 86,000 compounds, 1.7% hits | AID 629; in the data active = inhibition above about 50%;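 note: 0% = receptor plus peptide control and 100% = peptide only without receptor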
Target sequence (P03372 whole entry, looked up, the tested form may be a part): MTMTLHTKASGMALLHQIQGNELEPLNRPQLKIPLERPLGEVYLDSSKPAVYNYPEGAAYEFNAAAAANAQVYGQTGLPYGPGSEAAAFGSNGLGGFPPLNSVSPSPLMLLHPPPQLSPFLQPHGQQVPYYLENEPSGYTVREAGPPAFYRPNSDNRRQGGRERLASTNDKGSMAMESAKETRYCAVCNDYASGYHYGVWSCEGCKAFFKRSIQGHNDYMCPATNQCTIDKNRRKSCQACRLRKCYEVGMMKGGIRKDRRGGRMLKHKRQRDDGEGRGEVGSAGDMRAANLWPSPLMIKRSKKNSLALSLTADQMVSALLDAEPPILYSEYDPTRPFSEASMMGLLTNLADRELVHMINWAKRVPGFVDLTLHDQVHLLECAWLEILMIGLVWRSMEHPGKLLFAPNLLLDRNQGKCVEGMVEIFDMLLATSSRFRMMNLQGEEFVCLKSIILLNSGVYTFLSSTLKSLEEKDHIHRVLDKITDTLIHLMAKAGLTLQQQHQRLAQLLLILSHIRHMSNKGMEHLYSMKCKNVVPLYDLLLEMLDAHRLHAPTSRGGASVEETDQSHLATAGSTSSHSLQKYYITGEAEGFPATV
Smad3 FoxH1 inh = Smad3 (human) transcription factor binding inhibition; 88,000 compounds, 0.29% hits; inhibition, % at 25 µM; TR-FRET Smad3/Dy647-FoxH1 peptide binding, europium anti-His;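 active = compounds that reduce the energy-transfer binding signal between the protein and its labelled peptide by more than half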;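 note: 0% = Smad3 plus labelled peptide maximal FRET and 100% = peptide-only background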
ERb SRC1 inh = ER-beta (human) coactivator binding inhibition. Q92731. TR-FRET ER-beta LBD / SRC1-Cy5 peptide binding; receptor agonist-loaded with 1 µM estradiol. inhibition, % at 25.6 µM. 86,000 compounds, 1.3% hits. AID 633;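 active = compounds whose percent inhibition of the receptor-coactivator binding signal exceeds about 50% in the single-dose screen, limit read from the data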;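 note: 0% = receptor plus peptide wells without compound and 100% = peptide-only wells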
ERa SRC1 pot = enhances coactivator binding to human estrogen receptor alpha | TR-FRET ERalpha-LBD/SRC-Cy5 coactivator binding, 2 h; 100 = basal binding, no effect | coactivator binding (% of control), % at 25.6 µM | 86,000 compounds, 1.3% hits | P03372; in the data active = activity above about 200%;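 note: binding measured in presence of low estradiol as agonist stimulus; 0% = peptide alone without receptor and 100% = receptor with peptide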
Starred values were filed as active, the others as inactive; · = no result given; [ ] = another dose, or the depositor's remark. Most compounds without a hit are left out; they make up all but 3.5% or so of the library.

SMILES	MMP-13 inhibitor	MT1-MMP txn act	ERa coact inh	Smad3 FoxH1 inh	ERb SRC1 inh	ERa SRC1 pot
Cn1c(SCC(=O)c2ccc(F)cc2)nnc1-c1cnccn1	2	2.8*	26	5	-1	100
COc1ccccc1N1CCN(C(=O)CC2NC3CCCCC3NC2=O)CC1 (centres undefined)	·	1.2	-4	7	-10	111
COc1ccc2c(C)nc(Nc3nc(C)c(C)c(=O)[nH]3)nc2c1	·	0.8	6	-3	13	99
Cc1ccc(NC(=O)c2c(C)nc(Nc3nc4ccccc4o3)nc2C)cc1	1	1.2	-14	-1	-9	121
Cn1c(=O)cc(SCC(=O)Nc2cccnc2)c2ccccc21	-2	1	5	13	-10	264*[fluorescence artefact?]
Cc1ccc(-c2nnc3ccc(SCC(=O)N4CCc5ccccc54)nn23)cc1	·	·	4	-80	16	238*[fluorescence artefact?]
CCCc1cc2c(=O)c(-c3ccc4c(c3)OCCO4)coc2cc1OC(=O)c1ccco1	·	1.3	51*	9	21	122
CC(C)Cn1c(-c2cccs2)nc2ccccc21	·	1.1	-5	7	57*	85
CCCn1c(/N=C/c2c[nH]c3ccccc23)nc2ccccc21	·	1.2	-1	18	-10	91
COc1ccc2c(c1)c1c(C)c3cnccc3c(C)c1n2CCCN	·	·	·	87*	·	·
CN(c1ccc(C(=O)NCc2ccncc2)cc1)S(C)(=O)=O	-2	1.1	-15	15	-4	115
C[C@H](CCC(=O)O)[C@H]1CC[C@H]2[C@@H]3C(=O)C[C@@H]4CC(=O)CC[C@]4(C)[C@H]3CC(=O)[C@]12C	1	1.1	15	-11	26	90
Cc1ccc(C)c(SCC(=O)NCc2ccco2)c1	·	1	-5	-6	-3	85
CCc1cc(-c2[nH]ncc2-c2ccc3c(c2)OCO3)c(O)cc1O	-5	0.7	11	4	9	55
Cc1ccc(-n2ncc3c(NCc4ccccn4)ncnc32)c(C)c1	0	1	0	-1	7	106
Cc1cc(-c2cc(C)c(O)c(C(C)(C)C)c2)cc(C(C)(C)C)c1O	·	·	·	63*	·	·
Cc1sc(-c2ccncc2)nc1OC(=O)c1cc(Cl)cc(Cl)c1	·	1.1	-6	0	-4	224*
COC(=O)c1cc(OC)c(OC)cc1NC(=O)c1ccc(Br)o1	0	1.1	57*	-35	23	187
Cc1ccc2nc(SCC(=O)Nc3ccccc3N3CCOCC3)c(C#N)cc2c1	·	1.3	19	-7	17	217*[fluorescence artefact?]
COc1ccc(C(=O)OCC(=O)NCc2ccco2)cc1OC	-4	1.3	68*[fluorescence artefact?]	11	41	60
O=C(Nc1ccc(N2CCCC2)cc1)c1cccc(F)c1	2	0.5	33	-1	55*[fluorescence artefact?]	60
Oc1ccc(N=Cc2ccc(O)c(O)c2)cc1	2	1.4	·	·	·	·
OCCN1CCN(C(c2cccs2)c2ccc3cccnc3c2O)CC1 (centres undefined)	-2	0.9	69*[fluorescence artefact?]	7	64*[fluorescence artefact?]	131
COc1cccc(/C=N/n2c(SC)nnc2-c2ccccc2)c1O	0	1	16	1	68*[fluorescence artefact?]	89
Oc1ccccc1-c1nc(N2CCCC2)c2ccccc2n1	·	1.1	56*[fluorescence artefact?]	55*[fluorescence artefact?]	56*[fluorescence artefact?]	217*[fluorescence artefact?]
SMILES	MMP-13 inhibitor	MT1-MMP txn act	ERa coact inh	Smad3 FoxH1 inh	ERb SRC1 inh	ERa SRC1 pot
O=C1SC(c2ccccc2)=C/C1=C\N1CCCCC1	2	1.4	-10	7	-5	98
COc1ccc(C(=O)Nc2ccccc2-c2nnn(CC(=O)NCc3ccco3)n2)cc1	1	1	11	-6	1	210*
Cc1ccc2nc(-c3cccc(-c4nc5ccc(C)cc5o4)n3)oc2c1	-15	1.1	7	-8	12	248*[fluorescence artefact?]
CC(C)=CC(=O)Nc1ccccc1Br	0	1	-1	17	-5	107
CCN(CC)CCOC(=O)c1c(C)n(C)c2ccc(OC)cc12	-5	1.1	·	·	·	·
COC(=O)C1C(=O)NCC1c1ccccc1 (centres undefined)	-2	1	0	-18	15	114
Cc1cccc(NC(=O)C2CCN(S(=O)(=O)c3cccc4nsnc34)CC2)c1	·	1.3	·	·	·	·
Cc1cc(C)c2c(=O)cc(C(F)F)oc2c1	·	1.1	46	7	1	68
CCOc1cccc(N2C(=O)CC(N(CCc3ccc(OC)c(OC)c3)C(=O)CC)C2=O)c1 (centres undefined)	-2	1.2	-3	-12	-11	108
COc1ccc(-c2c(C#N)c(N)nc3c2CCCCCC3)cc1OC	·	0.9	4	0	-8	115
CCOC(=O)C1CCCN(C(=O)CN2C(=O)C(CC)Oc3ccc(C)cc32)C1 (centres undefined)	-4	1.1	12	-6	-4	94
CC1CCc2c(sc(NC(=O)c3ccc(Cn4cc([N+](=O)[O-])cn4)o3)c2C#N)C1 (centres undefined)	·	1.2	61*	-3	64*	70
Cn1nc(CC(=O)Nc2ccc3c(c2)CCC3)c2ccccc2c1=O	6	1.9	7	-13	1	118
CCOC(=O)Cc1csc(Nc2c(C)n(C)n(-c3ccccc3)c2=O)n1	8	1.1	-5	-2	0	110
CCN(CC)CCNC(=O)c1cc(Cl)c(N)cc1OC	3	1.1	-9	-5	56*	109
CCn1c(C)nc2cc(C(=O)OC(C(F)(F)C(F)F)C(F)(F)C(F)F)ccc21	-4	2.2*	-1	-11	-10	102
Cc1sc(NC(=O)CSc2nnc(COc3ccc(Cl)cc3)n2C)c(C#N)c1C	2	1.1	41	6	42	317*[fluorescence artefact?]
CCOC(=O)c1c(NC(=O)CSc2nnc(-c3cccnc3)o2)sc(C(C)=O)c1C	4	1.1	20	-9	16	204*[fluorescence artefact?]
CCS(=O)(=O)n1nc(-c2ccccc2)nc1N	-4	1.1	-6	2	-11	102
C=CCn1c(SCC(=O)Nc2cc(C)on2)nc2sc(C)c(C)c2c1=O	·	1	0	-6	7	116
CCOC(=O)c1ccc(NC(=O)CSc2nnc(COc3ccccc3)n2C)cc1	1	1.1	13	9	8	178
CCc1cccc(CC)c1NC(=O)c1cccc(N)c1	·	·	23	1	-3	100
Cc1ccccc1N1CCN(Cc2c(C#N)c3ccccc3n2C)CC1	1	1.1	-6	11	-2	113
O=C(Nc1ccc(F)cc1)c1ccc(S(=O)(=O)NCC2CCCO2)cc1 (centres undefined)	6	1.1	14	0	9	81
COC(=O)c1ccc(COC(=O)c2ccc(S(=O)(=O)N3CCC(C)CC3)cc2)o1	·	·	19	-6	7	730*
CCOC(=O)Cc1ccc(NS(=O)(=O)c2ccc(SC)cc2)cc1	2	1.4	54*	3	18	52
CCn1c(SCC(=O)Nc2ccc(C(=O)OC)cc2)nnc1-c1cccs1	1	1.1	-2	-57	10	304*[fluorescence artefact?]
